Only some compounds are listed: those with a hit (about 6.3% of all), similar ones and a draw of the others.
tim10-1 inh: growth inhibitors of tim10-1 mutant yeast, primary screen, luminescence, uHTS. S. cerevisiae tim10-1 ts strain growth, BacTiter-Glo, 24 h. 330,000 tested, 2.2% active. inhibition, % at 20 µM;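 active = inhibition of at least 40%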;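 note: mutant grown at 25 °C; 0% = DMSO wells with yeast and 100% = wells holding no yeast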
Mdm2-MdmX inh: inhibitors of human Mdm2-MdmX association, primary screen, cell-based, luminescence, split luciferase, SaOS-2, uHTS | Protein Mdm4 (Homo sapiens) + E3 ubiquitin-protein ligase Mdm2 (Homo sapiens), … | SaOS-2 split-luciferase Mdm2/MdmX complementation | inhibition, % at 8 µM | 330,000 tested, 3% active | AID 485346, 2010;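 active = inhibition of at least 50% at 8 µM in the primary screen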
tim23-1 inh: growth inhibitors of tim23-1 mutant yeast, primary screen, luminescence, uHTS. S. cerevisiae tim23-1 growth, BacTiter-Glo luminescence, 24 h. inhibition, % at 20 µM. 330,000 tested, 1.3% active;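 active = growth inhibition of the mutant yeast at or above 50%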;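 note: temperature-sensitive mutant grown at 25 °C; plate controls were DMSO-treated mutant yeast for no effect and medium wells lacking yeast for full effect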
MPTP inh: mitochondrial permeability transition pore inhibitors, primary screen, biochemical, isolated mouse mitochondria, absorbance | inhibition, % at 10 µM | 360,000 tested, 1.4% active | Ca2+ swelling absorbance, 30 min;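 active = inhibition of 50% or more, scaled per plate between neutral and stimulator controls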;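 note: 0% = DMSO wells given calcium and 100% = 1 mM EGTA wells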
TIM10 inh: growth inhibitors of isogenic TIM10 control yeast, primary screen, counter-screen for tim10-1 yeast inhibitor project, luminescence, uHTS; inhibition, % at 10 µM; 330,000 tested, 1.4% active; AID 463195, 2010; S. cerevisiae TIM10 strain growth, BacTiter-Glo luminescence, 24 h;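 active = inhibition of 40% or more at the single tested concentration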;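 note: wild-type TIM10 isogenic control strain grown at permissive 25 °C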
Mdm2-MdmX conf: Mdm2-MdmX complex disruptors, retested hits, confirmation, luminescence, single concentration; shares compounds with Mdm2-MdmX inh; Mdm2-MdmX binding, luminescent assay; inhibition, % at 8 µM; 10,000 tested, 55% active; AID 489028, 2010; in the data active = inhibition above about 40%
FLuc counter: full-length luciferase signal inhibition, confirmation, counter-screen for Mdm2/MdmX interaction inhibitor project, cell-based, single concentration, SaOS-2. shares compounds with Mdm2-MdmX inh. SaOS-2 full-length luciferase counterscreen, luminescence. inhibition, % at 8 µM. 6,200 tested, 77% active. AID 504607, 2011;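 active = mean inhibition at 8 µM reaching about 37%, which flags the compound as non-specific, limit read from the data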;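 note: p53-null SaOS-2 cells with luciferase driven by a doxycycline-inducible promoter; compound on cells about two nights before reading with doxycycline added after day one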
Starred values were filed as active, the others as inactive; / = not tested or not shown.

SMILES | tim10-1 inh | Mdm2-MdmX inh | tim23-1 inh | MPTP inh | TIM10 inh | Mdm2-MdmX conf | FLuc counter
CNC(=O)C[C@H]1C(=O)N(CCc2ccccc2)C[C@@H]1C | / | / | / | 0 | / | / | /
C=CC(=O)N1c2ccccc2Sc2ccc(NC(=O)OCC)cc21 | 25 | 87* | 17 | -2 | 11 | 41* | 35
CCNC(=O)C1(C)CCN(C(=O)c2cc(OC)c(OC)c(OC)c2)C1 (centres undefined) | / | / | / | 2 | / | / | /
O=C(CN1C(=O)c2ccccc2S1(=O)=O)c1ccc2c(c1)OCCO2 | -3 | 98* | 12 | 0 | -2 | 99* | 56*
COc1cccc(-c2nc(N3CC(C)CC(C)C3)c3ccccc3n2)c1O (centres undefined) | 8 | 61* | -26 | 5 | -15 | 14 | /
CC(=O)Nc1ccc(S(=O)(=O)NCCC(=O)OCc2csc(CC(=O)Nc3ccccc3C)n2)cc1 | 21 | 51* | 15 | -1 | -1 | 1 | /
Nc1cc(=O)nc2cn[nH]n12 | / | / | / | -2 | / | / | /
CCOc1ccccc1N1CCN(C(=O)c2cc(-c3cc(OC)ccc3OC)nc3ccccc23)CC1 | 27 | 73* | 22 | 1 | 9 | 46* | 62*
COc1ccc(-c2[nH]n(-c3ccc([N+](=O)[O-])cc3)c(=O)c2C=NCc2ccc(F)cc2)cc1 | 4 | 80* | 9 | 7 | 2 | -19 | /
Cc1cccc(-n2cnc3c(sc4nc(N5CCOCC5)c5c(c43)CCCC5)c2=O)c1 | 2 | 21 | 14 | 9 | 14 | / | /
Cc1ccc(C)c(NC(=O)/C(C#N)=C/c2cn(CC(=O)NCc3ccco3)c3ccccc23)c1 | 1 | 92* | -14 | 8 | -12 | 78* | 89*
Cc1ccc(S(=O)(=O)c2c(C)nn(C(C)(C)C)c2OC(=O)C(C)(C)C)cc1 | 32 | 11 | 39 | -3 | 8 | / | /
N#Cc1ccccc1S(=O)(=O)N1CCN(c2nc(-c3cccnc3)nc3ccccc23)CC1 | 32 | 54* | 36 | 0 | 19 | 47* | 76*
O=C(CSc1nnc2ccccn12)c1ccc(Cl)cc1 | -2 | -3 | 15 | 0 | 0 | / | /
CNC1(C)[C@H]2CC[C@H](C2)C1(C)C (some centres undefined) | 7 | -1 | 7 | 1 | -8 | / | /
CN1CCN(C(c2cccc(Cl)c2)c2ccccc2Cl)CC1 (centres undefined) | 12 | 55* | -26 | -2 | 21 | 44* | 65*
COc1ccc(CCC(=O)N2CCN(S(=O)(=O)c3ccc(OC)c([N+](=O)[O-])c3)CC2)cc1 | / | / | / | 0 | / | / | /
O=C1CC(N(CCc2ccccc2)C(=S)Nc2ccccc2)C(=O)N1c1ccc(Br)cc1 (centres undefined) | 22 | 68* | 42 | 25 | 35 | 38 | 59*
CCOC(=O)c1c(C)[nH]c(C)c1C(=O)CSc1nc2ccccc2c(=O)n1-c1ccc(CC)cc1 | 19 | 56* | 14 | 6 | 27 | 37 | 96*
C#CCN(C[C@@H]1[C@@H](OC(=O)NCC2CCCCC2)[C@@H](OC(=O)NCC2CCCCC2)Cn2c(=O)n(CCCCCC)c(=O)n21)S(=O)(=O)c1ccc(C)cc1 | / | / | / | -2 | / | / | /
COc1cc(C(CCN2CCCC(C)C2)c2c(OC)cc(OC)c3c(-c4ccccc4)cc(=O)oc23)cc(OC)c1OC (centres undefined) | 8 | 82* | -17 | -2 | -10 | 25 | /
C/C=C/c1cccc(-c2nc(C(=O)NC3Cc4ccccc4C3)cc3c2[C@@H](CCO)N(C(C)=O)C3)c1 | / | / | / | 0 | / | / | /
COc1cc(OC)cc(-c2c(-c3ccc(F)cc3)c3cc(-c4ccc(OC)nc4)ccc3n2C)c1 | -2 | 52* | -11 | 0 | -4 | 9 | /
Nc1nc(Nc2cccc3ccccc23)nc(C2CCCC2=O)n1 (centres undefined) | 9 | 28 | -1 | / | -7 | / | /
Cc1c(NC(=O)c2nn(C(C)C)c(=O)c3ccccc23)c(=O)n(-c2ccccc2)n1C | / | / | / | -1 | / | / | /
